The values that follow come from the supplement of paper PMC11417369.

± gives the standard deviation of the averaged measurements. The full ranking holds about 25,000 sequences; the median of “ln(normalized median fluorescence intensity)” is about 10, and the highest 2% start at about 12. For the sample, the highest values were picked, then their nearest neighbours and some sequences at random.

The test system of the assay is PfAP2-G AP2 domain (GST-tagged). The experiment in a line: gcPBM binding intensity (ln(normalized median fluorescence intensity)); higher = stronger DNA binding. The procedure, abridged: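 Plasmodium falciparum DNA-binding domains carrying a GST tag were expressed in E. coli and applied for 1 h, at about 25 μg on average, to an Agilent 4 × 180k array. The array held primer-extended double-stranded 36-bp intergenic genomic probes together with negative controls, and binding took place in 1× PBS with 1% milk, 0.2 mg/ml BSA, 0.5% salmon testes DNA and 0.03% Triton X-100. An Alexa488 anti-GST antibody detected bound protein, and the array was scanned at 488 nm. Binding intensity is taken as the highest Masliner-normalised natural-log median intensity across replicate spots of either probe orientation.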
With “ATTTTATTTTTGTGCACACTGATAAATTGAAAAGAG [CACACA_site2948]”, the “gcPBM binding intensity (ln)” value was found to be 10.8 ± 0.57.

In the case of “AAATTTATATATAGTTGTACAAAAATATGTTTCGTA [XGTACX_site4801]”, the “gcPBM binding intensity (ln)” value was found to be 11.2 ± 0.57.

For “ATTCCAAAAAAATCAAGTACTAATTTATTATATTAC [XGTACX_site3920]”, the “gcPBM binding intensity (ln)” value came to 10.9 ± 0.49.

For the sequence “TTTTATGAAAAATGGCTTATCTGTAAAGAAGTGGAG [CACACA_negctrl_site1586]”, the “gcPBM binding intensity (ln)” value was found to be 10.3 ± 0.36.

Turning to “ATTTTGTTATTATATATATATATATATATATATATA [XGTACX_negctrl_site590]”, the “gcPBM binding intensity (ln)” value stood at 9.89 ± 0.49.

With “AAAATTATTAAATATGTACACACGTACATTTTATAA [CACACA_site8750]”, the “gcPBM binding intensity (ln)” value was determined as 11.6 ± 0.88.

In the case of “AAGTATAAATAAAGGCGTACACATGTAAATTATATT [XGTACX_site126]”, the “gcPBM binding intensity (ln)” value is 11.7 ± 1.1.

On to “TTTATATGTATGAAGTGTACACATATATTGTATTTT [XGTACX_site5731]”, for which the “gcPBM binding intensity (ln)” value amounted to 11.6 ± 0.82.

On to “TTTCTTACAACAACAACAAAAAAAAATAAATAAAAT [GTGCAC_negctrl_site711]”, for which the “gcPBM binding intensity (ln)” value came to 9.91 ± 0.16.

Turning to “ACATCATTTTTATGTACACACACATATACGTTGAAT [CACACA_site5095]”, the “gcPBM binding intensity (ln)” value came to 11.6 ± 0.98.

Turning to “TCACACCTTTTTGGTTGTACTTAAATTTCTTTTTTT [XGTACX_site6438]”, the “gcPBM binding intensity (ln)” value was determined as 11.2 ± 0.75.

Turning to “GTTGGGTAATTCGTAACACACATAAAATATATATAA [CACACA_site3986]”, the “gcPBM binding intensity (ln)” value is 10.13 ± 0.099.

Turning to “TATATGCACTTAATATGTACACAAAAAAAAAAAAAA [XGTACX_site6199]”, the “gcPBM binding intensity (ln)” value came to 11.5 ± 1.2.

For “TATTTTTACCCATAAAGTACACATAAATATAAAATA [XGTACX_site177]”, the “gcPBM binding intensity (ln)” value stood at 11.5 ± 1.

Regarding “TTTTGTGGAGGATGGTGTACGGTATTGTATTATTAC [XGTACX_site1942]”, the “gcPBM binding intensity (ln)” value is 11.1 ± 0.64.

Regarding “CCCCCCCACGAACACACACACATACATACCACATAT [CACACA_site7149]”, the “gcPBM binding intensity (ln)” value is 12 ± 1.

As to “ATAACAAATATGATAGCATGCTACATATTACAACTT [TGCATGCA_site524]”, the “gcPBM binding intensity (ln)” value was found to be 9.71 ± 0.16.

Take “TTAATGAAATATTATACACACAAAAAAATAATTTTA [CACACA_site4231]”: the “gcPBM binding intensity (ln)” value was determined as 9.915 ± 0.092.

Take “TTGTAATTATTAAACACACACAAAATATATATAATA [CACACA_site2523]”: the “gcPBM binding intensity (ln)” value was 10.3 ± 0.18.

As to “CTTTTGCCCAAAAAGGTACACACCACAAAGTACATA [CACACA_site8169]”, the “gcPBM binding intensity (ln)” value is 11.9 ± 1.2.

“TACTATGCCCCATATAAACACACAAATAAAAAGAAT [CACACA_site8857]”: the “gcPBM binding intensity (ln)” value turned out to be 10.2 ± 0.21.

Consider “TTCCATGTAGGACATGCATGCAGTTTTTAAAATATT [TGCATGCA_site481]”, for which the “gcPBM binding intensity (ln)” value was 11 ± 0.69.

As for “AGGAGGTCAGTTCACAGTACCCAGAAACTCTACGAG [XGTACX_site2006]”, the “gcPBM binding intensity (ln)” value stood at 11.1 ± 0.73.

Consider “AACCACATGGTGTAATGTACATTACCTTAACAATAA [XGTACX_site3055]”, for which the “gcPBM binding intensity (ln)” value was 10.7 ± 0.42.

With “TTTTTTTTTTTTTAAACATGCATAATAAATATAATA [TGCATGCA_site265]”, the “gcPBM binding intensity (ln)” value stood at 9.81 ± 0.35.

For the sequence “AGTAGATATAAAAGGAGTACACATATATATATAAAT [XGTACX_site4375]”, the “gcPBM binding intensity (ln)” value amounted to 11.6 ± 1.

Consider “TAAATATAAGTGTACATACACACTTTACAATCTCAT [CACACA_site3006]”, for which the “gcPBM binding intensity (ln)” value is 11.3 ± 0.72.

As for “CACACCACCAACAAAAGTACATACATATATATATAT [XGTACX_site5781]”, the “gcPBM binding intensity (ln)” value was 11.3 ± 0.82.

For “TTTATATGTATTAAGTGTACACATATAATGTGTTTT [XGTACX_site4890]”, the “gcPBM binding intensity (ln)” value was found to be 11.6 ± 0.87.

On to “TGTAATAATTATTGCACGCACACAAAAACCTATAGA [CACACA_site2932]”, for which the “gcPBM binding intensity (ln)” value was 10.7 ± 0.4.

“ATTATATAATTTAATCGTACACAAATATTTGTTAGT [XGTACX_site5913]”: the “gcPBM binding intensity (ln)” value came out at 11.3 ± 0.8.

Regarding “TATTTTCAAAATGTTGTACACACAAAAAAAAAAAAA [CACACA_site8437]”, the “gcPBM binding intensity (ln)” value amounted to 11.5 ± 1.1.

Regarding “AATAAATAAATATATACACACATATATCTGTACATA [CACACA_site9034]”, the “gcPBM binding intensity (ln)” value stood at 10.9 ± 0.67.

On to “GTAATAATTTTTTGTAGTACACAAAAATTCATATTT [XGTACX_site2699]”, for which the “gcPBM binding intensity (ln)” value was 11.7 ± 1.1.

On to “TCGTATTTAAAATGTAGTACATAATTTGAAAAATAA [XGTACX_site5832]”, for which the “gcPBM binding intensity (ln)” value was 11.6 ± 0.83.

For the sequence “AAAAAAAAAAAAAGTACACACTTATAAAATATTATG [CACACA_site4639]”, the “gcPBM binding intensity (ln)” value amounted to 11.6 ± 1.1.

For the sequence “AAAAAAATAATAAAATGTACAAATAAACACATAAAG [XGTACX_site5102]”, the “gcPBM binding intensity (ln)” value came out at 10.8 ± 0.39.

For the sequence “AAATTATTATATATATGTACGTATAATGTATTTTGT [XGTACX_site2903]”, the “gcPBM binding intensity (ln)” value is 11.5 ± 1.1.

As to “ATAAAAATAATATCATGTACATATGTGTATTGTATT [XGTACX_site1768]”, the “gcPBM binding intensity (ln)” value came to 11 ± 0.49.

Consider “ATATGTATATTTTTTTGTACGTATTTATGTGTGTGT [XGTACX_site2093]”, for which the “gcPBM binding intensity (ln)” value stood at 11.4 ± 0.84.

For the sequence “TTATATACATAAAAATGTACTTTTTATAAAATATAT [XGTACX_site8281]”, the “gcPBM binding intensity (ln)” value was found to be 11.2 ± 1.

Take “AAAATTAATGTTGGTTGTACAAAAATTAAATATGGT [XGTACX_site66]”: the “gcPBM binding intensity (ln)” value was determined as 11.3 ± 0.75.

With “AATAATATATGGTGTACACAAAAGTATAAATAATTT [CACACA_site5338]”, the “gcPBM binding intensity (ln)” value stood at 11.9 ± 1.

Regarding “ACGTATCAATTTATTGGTACACATAAATATATATAT [XGTACX_site5556]”, the “gcPBM binding intensity (ln)” value amounted to 11.3 ± 0.92.

“AGCGTATTATACTGACGTACATTTTATGTAACTCCA [XGTACX_site2715]”: the “gcPBM binding intensity (ln)” value was 11.4 ± 1.1.
